# Test results from the supplement of paper PMC3334620.
# The full ranking holds about 33,000 sequences; the median of “E-score (-0.5 to 0.5)” is about -0.053, and the highest 2% start at about 0.37. What follows is part of a selection rich in the highest values, with near analogues and random picks from the rest.
# Molecular target: Hap1 (UniProt P0CE41)
# Test: PBM E-score (8-mer binding enrichment) (E-score (-0.5 to 0.5)); higher = stronger / more preferred TF binding
# Settings: protein concentration: 200 nM; construct: GST-DNA-binding domain
# Description: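 Universal 'all 10-mer' protein binding microarrays (Agilent AMADID 015681) probed with GST-tagged S. cerevisiae TFs (full-length or DBD) made by in vitro transcription/translation (PURExpress), about 100-200 nM. Bound TF was detected with fluorescent anti-GST. Each ungapped 8-mer (which stands for itself and its reverse complement) is scored by the PBM enrichment score (E-score), a modified Wilcoxon-Mann-Whitney statistic from -0.5 to +0.5, computed with the Universal PBM Analysis Suite. Scale: above 0.35 generally sequence-specific binding.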
# Sequence of UniProt P0CE41 (P0CE41 whole entry): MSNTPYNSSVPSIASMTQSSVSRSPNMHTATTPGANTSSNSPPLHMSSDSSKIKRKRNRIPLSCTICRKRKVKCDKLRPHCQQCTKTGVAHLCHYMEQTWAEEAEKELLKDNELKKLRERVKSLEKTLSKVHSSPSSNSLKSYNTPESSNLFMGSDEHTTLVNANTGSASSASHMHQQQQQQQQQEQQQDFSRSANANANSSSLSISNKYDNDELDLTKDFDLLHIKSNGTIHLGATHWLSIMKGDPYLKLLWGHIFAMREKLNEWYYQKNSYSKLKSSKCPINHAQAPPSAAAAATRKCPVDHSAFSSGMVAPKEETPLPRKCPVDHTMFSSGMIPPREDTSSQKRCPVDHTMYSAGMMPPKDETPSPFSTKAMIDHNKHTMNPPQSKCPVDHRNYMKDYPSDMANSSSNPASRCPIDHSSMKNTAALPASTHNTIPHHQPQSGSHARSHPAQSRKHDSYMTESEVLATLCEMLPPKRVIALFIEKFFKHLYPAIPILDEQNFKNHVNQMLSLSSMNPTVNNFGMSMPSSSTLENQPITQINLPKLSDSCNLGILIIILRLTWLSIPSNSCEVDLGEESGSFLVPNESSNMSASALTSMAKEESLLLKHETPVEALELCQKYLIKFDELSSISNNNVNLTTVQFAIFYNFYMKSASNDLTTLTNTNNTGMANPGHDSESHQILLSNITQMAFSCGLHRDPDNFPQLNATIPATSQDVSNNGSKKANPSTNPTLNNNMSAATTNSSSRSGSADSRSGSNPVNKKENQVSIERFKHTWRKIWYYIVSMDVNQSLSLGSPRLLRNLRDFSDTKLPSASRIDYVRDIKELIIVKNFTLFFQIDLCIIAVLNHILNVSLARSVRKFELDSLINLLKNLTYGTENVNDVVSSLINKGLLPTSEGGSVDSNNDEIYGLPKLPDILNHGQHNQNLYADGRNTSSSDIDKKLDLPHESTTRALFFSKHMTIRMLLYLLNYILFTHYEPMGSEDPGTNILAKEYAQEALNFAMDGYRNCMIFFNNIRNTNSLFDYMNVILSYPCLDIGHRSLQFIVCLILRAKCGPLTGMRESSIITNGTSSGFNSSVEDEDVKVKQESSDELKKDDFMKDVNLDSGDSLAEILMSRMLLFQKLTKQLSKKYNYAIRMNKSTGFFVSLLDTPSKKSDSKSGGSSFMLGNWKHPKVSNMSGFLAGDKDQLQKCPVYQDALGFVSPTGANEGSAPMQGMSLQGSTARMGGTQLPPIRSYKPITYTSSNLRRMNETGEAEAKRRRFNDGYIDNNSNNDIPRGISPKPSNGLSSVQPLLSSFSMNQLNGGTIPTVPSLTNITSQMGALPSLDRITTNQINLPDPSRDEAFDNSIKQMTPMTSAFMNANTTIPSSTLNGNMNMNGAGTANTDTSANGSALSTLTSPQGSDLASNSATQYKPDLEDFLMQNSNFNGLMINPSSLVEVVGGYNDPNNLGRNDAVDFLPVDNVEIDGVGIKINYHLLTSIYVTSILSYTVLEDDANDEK
row,Sequence,PBM E-score
1,GGGTGTTA,0.0847
2,GGTAACAA,0.13
3,CCGAGCGC,0.384
4,ATTCGGAC,0.382
5,ACTCGCAA,-0.231
6,AGAGGGGA,-0.0354
7,CGCCGGAG,0.399
8,TAGTCCGA,0.42
9,CTTCGGGC,0.208
10,GCCCAAGA,-0.22
11,CCCCTTAC,-0.132
12,CTCCGGAA,0.422
13,CGGTCATA,0.411
14,TTCCGGAA,0.466
15,TACCGATA,0.378
16,CACGATAA,0.087
17,CGATAAGA,0.291
18,GTTGGTTA,-0.0552
19,CGGCTATA,0.383
20,CCGCCGAG,0.352
21,GTGCTTTA,-0.0684
22,CTCCTAAC,-0.191
23,CCCGGTCA,0.262
24,CTTGCACA,-0.136
25,CGGATTTA,0.489

row,Sequence,PBM E-score
1,ACTGTACG,-0.167
2,CTACCAGC,-0.319
3,CATCCGGG,0.278
4,AGTGAGCA,-0.28
5,AAAGTCCA,-0.0824
6,AACGCGAA,0.121
7,CGAAAAAC,0.169
8,ACGGATAG,0.11
9,AGTGGACG,0.0359
10,GTCCGGGA,0.38
11,AGTCCACG,0.0474
12,TGGTACAA,-0.376
13,CGTCCGTC,0.234
14,GACCGGAC,0.41
15,AACACCCT,-0.0622
16,GAGAATGA,-0.137
17,GCGAGAAA,0.116
18,CGGTATTA,0.412
19,CATGAGGA,-0.0511
20,AGTCCTAT,-0.0943
21,GACCGAAC,0.347
22,CGCGATAG,0.2
23,CTCCGGAG,0.467
24,CATCCCCG,0.356
25,TCTCCAGA,-0.0567

row,Sequence,PBM E-score
1,ACCCGGAT,0.322
2,CAGATACG,0.0074
3,AGCTCCGC,0.306
4,AATCTCGT,0.0299
5,CCGCCGCC,0.193
6,AGAACTCG,0.0147
7,GGAAGCCA,-0.0815
8,CTCTACAA,-0.178
9,ATGATTCC,0.0894
10,CCACCGGA,0.432
11,AGTTTTTA,-0.141
12,ACGGACGA,0.359
13,GCTCGAGC,0.0114
14,GTGCTGCA,0.0816
15,ACCGGTAC,0.334
16,AACGGACA,0.369
17,GACACGTA,-0.194
18,TCGGACGA,0.414
19,CCGGGCCG,0.425
20,GCCGGACA,0.423
21,CGTTTGTA,-0.122
22,CCCCGATA,0.44
23,ATTATCGC,0.132
24,CACTGGAA,-0.275
25,AGATCCGG,0.384

row,Sequence,PBM E-score
1,AATATATC,0.26
2,CGCGGACA,0.335
3,CCCGACAA,0.311
4,CCTTCAAG,-0.253
5,GCCGAGCA,0.236
6,AGAGGAGA,-0.242
7,GTCCGGCA,0.35
8,GGTCCAAA,0.0135
9,GCCCGGCC,0.329
10,CCTCAAGG,-0.168
11,CAGGACCG,-0.00407
12,AACGGAAA,0.385
13,AACGTCCA,-0.0731
14,AAAACCGA,0.396
15,AAGCAATA,-0.0998
16,GTATCCCA,-0.135
17,CCCGACGG,0.331
18,CGCCGTTA,0.291
19,ACCGTCCC,0.141
20,AGCCGGCC,0.354
21,CACCGGAC,0.417
22,ACCCCGGG,0.357
23,CCCGGGAG,0.299
24,CCGGGTTA,0.37
25,ACCCGGGC,0.368

row,Sequence,PBM E-score
1,AGTAGCAG,-0.173
2,GGCCGGAA,0.363
3,CATCCGGA,0.423
4,CACCGATC,0.22
5,GGGATAGA,-0.0284
6,GCTCTAAC,0.0397
7,GCCGGAAC,0.371
8,ACACGGAT,0.209
9,CCGATATA,0.44
10,ATTCCGTC,0.213
11,CCCCGTAC,0.0387
12,ACCCGGGG,0.306
13,ATCCCAAC,-0.239
14,AACCGGGG,0.301
15,GTCATCAC,-0.249
16,TCGGATAA,0.374
17,GCGCCGGA,0.368
18,CCCTCACG,-0.262
19,ATCCGGGC,0.364
20,CCGTCTGA,-0.0177
21,TTGCAAAA,-0.00902
22,ACGGACGG,0.244
23,AATCTCCG,0.476
24,ACATTCGC,0.0143
25,CCATTAGG,-0.215

row,Sequence,PBM E-score
1,CAGCCGGC,0.331
2,GCCGGACC,0.341
3,AAGATGGG,-0.126
4,AAAACTAG,-0.116
5,GCGTCCGA,0.305
6,CTATTTTC,0.0335
7,GGTCCTAC,-0.0458
8,CATCTCCC,0.104
9,AGTGGAAC,0.0266
10,CACGGAGA,0.365
11,AGGGTGAT,-0.15
12,ATAACGGG,0.228
13,CAAGTTCC,0.124
14,TTCGGAAA,0.389
15,CTACTACC,0.068
16,GCCCGAAA,0.342
17,GGGAATAC,0.181
18,AAATACGA,-0.0883
19,CGTGAGAC,0.00208
20,ATCCGCTA,0.306
21,CGCTACTA,0.163
22,CGACTGTA,-0.166
23,CATGTCTC,0.131
24,CCGGGGGA,0.343
25,CGCGGGCA,0.256

row,Sequence,PBM E-score
1,ATCCGAGG,0.39
2,ACTGCGTG,-0.275
3,CGAATTAA,0.0158
4,ATTTACCA,0.0182
5,ACCTAGGC,-0.18
6,TGAGCCAA,-0.233
7,ACATCCAT,-0.093
8,GACCGAAA,0.385
9,AGGTACGG,0.0524
10,TGCGGAAA,0.213
11,GACCGGGA,0.329
12,CAGTCCGA,0.366
13,TGGACTAA,-0.117
14,GTACTGAC,-0.119
15,CGGCTAGC,0.0611
16,CGGTCTTA,0.404
17,ATGGCAGA,0.089
18,ACCCGGCC,0.305
19,ACGGGAAA,0.174
20,AGTGCACT,-0.0451
21,CGCCGGCG,0.422
22,ATGCACAT,-0.225
23,CTAAGAGC,-0.0334
24,GCCCGGCA,0.25
25,AATGTCCG,0.443

row,Sequence,PBM E-score
1,ACGATCCG,0.302
2,CCGAGCGG,0.395
3,ACTTGGTG,-0.25
4,TCGACCGA,0.393
5,AATTCCGC,0.336
6,CAGAAGCC,-0.0458
7,CTCCGCAG,0.216
8,TTACCAAA,-0.0884
9,ATAGGGAG,-0.147
10,GACCGAGC,0.375
11,ATCGGTAA,0.31
12,TATGTACA,-0.124
13,AACGGACT,0.337
14,GTCGCGAC,0.244
15,TCCGAAAA,0.393
16,AATTGTGG,-0.245
17,TGGTTTAA,-0.161
18,ATCTCCCG,0.263
19,AGCGGGAA,0.207
20,GGGAAACA,0.112
21,TTGCGCAA,-0.00107
22,TACGGAGA,0.326
23,GAAGTGGC,-0.0295
24,ATATCGCG,0.314
25,CGGTTCTA,0.276

row,Sequence,PBM E-score
1,ATATCTTC,0.152
2,AACGGCCG,0.405
3,GTGCCGTA,0.1
4,AGCGCCGA,0.372
5,GCGGAGCA,0.211
6,CACGGACC,0.341
7,TCGGACCA,0.381
8,ATTATCCA,-0.0526
9,TGGATGAA,-0.183
10,CTTTCGAC,-0.0279
11,GCTCCGGA,0.444
12,CCCGGAAA,0.411
13,TCCAAGGA,0.0272
14,CCAAGCTA,-0.112
15,TACTTAGA,-0.362
16,CTTCCGTA,0.262
17,AGGGAGAA,-0.0602
18,CAAGATAA,-0.0149
19,GAACACGA,-0.0354
